The Inhibition is the relative decrease from the control value, in per cent.

Our source for the Inhibition values is ChEMBL document CHEMBL4513139, “CO-ADD screening of University of Strathclyde (UK) compounds”.

Measured potencies and affinities stand elsewhere.

In experiment [1] the test system is Staphylococcus aureus. The settings on record: Concentration 32 ug.mL-1; ASSAY_TEST Inhibition of Bacterial Growth; detection method Absorption (OD600); MEDIA CAMHB; plate type 384well; NBS; CORNING #3640; time 18 hr.
For experiment [2], the system named is Escherichia coli. To be noted: Concentration 32 ug.mL-1; ASSAY_TEST Inhibition of Bacterial Growth; detection method Absorption (OD600); MEDIA CAMHB; plate type 384well; NBS; CORNING #3640; time 18 hr.

For the compound `CCOP(=O)(OCC)C(Cc1cn(Cc2cnc(C)nc2N)nn1)C(=O)O.O=C(O)C(F)(F)F` (configuration not stated), the Inhibition is listed as 18.42% in experiment [1] and -15.56% in experiment [2].
